Measurements taken from article PMC5540273 (PLoS ONE, 2017).

Tests used:
Settings in all cases: concentration: 1 μM, replicates: in singlicate; n = 1
[1] = tested on: HIPK4
[2] = tested on: HPK1
[3] = tested on: HUNK
[4] = tested on: ICK
[5] = tested on: IGF1R
[6] = tested on: T1, IKK-alpha
T1 construct: gene CHUK

[7] = tested on: T2, IKK-beta
T2 construct: gene IKBKB

[8] = tested on: T3, IKK-epsilon
T3 construct: gene IKBKE

[9] = tested on: INSRR
[10] = tested on: INSR
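Note: KINOMEscan kinase panel screen.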

| SMILES | %Inh [1] [%] | %Inh [2] [%] | %Inh [3] [%] | %Inh [4] [%] | %Inh [5] [%] | %Inh [6] [%] | %Inh [7] [%] | %Inh [8] [%] | %Inh [9] [%] | %Inh [10] [%] |
| --- | --- | --- | --- | --- | --- | --- | --- | --- | --- | --- |
| O=C(Nc1n[nH]c2nc(-c3cccs3)c(Br)cc12)C1CC1 [SB-735297] | 10 | 16 | 0 | 24 | 0 | 0 | 9 | 0 | 0 | 0 |
| Nc1nccc(-c2c(-c3ccc(F)cc3)ncn2C2CCN(Cc3ccccc3)CC2)n1 [SB-219980] | 0 | 11 | 37 | 1 | 0 | 0 | 0 | 5 | 1 | 0 |
| Cn1cnc2c(N)ncnc21 [SKF-97623] | 0 | 33 | 17 | 0 | 46 | 0 | 0 | 0 | 0 | 0 |
| CN1c2ccc(-c3ccc(C(N)=O)cc3)cc2-c2[nH]ncc2S1(=O)=O | 4 | 28 | 0 | 0 | 5 | 0 | 0 | 0 | 0 | 0 |
| Cc1ccc(-c2nc(Nc3ccncc3)c3ccccc3n2)s1 [GSK189015] | 27 | 41 | 0 | 19 | 18 | 2 | 20 | 0 | 22 | 9 |
